Results: article PMC9911399, “Two distinct binding modes provide the RNA-binding protein RbFox with extraordinary sequence specificity”
Substitutions are numbered along the chain they refer to; changes in the protein carry UniProt numbers. Whole data set: some 16,000 sequences, median “ka relative to ugcaugu” near 0.096, cut for the highest 2% near 0.35. The sample holds the highest values, similar sequences and a random draw of the others, so the mix is not that of the screen.

T1: RBFOX1 RRM RbFoxmut (Fox-RRM*) (Homo sapiens, UniProt Q9NWB1 109-208, R118D;E147R;N151S;E152T)
T1 sequence: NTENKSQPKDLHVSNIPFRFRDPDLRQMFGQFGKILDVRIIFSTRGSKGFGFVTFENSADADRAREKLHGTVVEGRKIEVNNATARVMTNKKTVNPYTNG

B1: AUGACGA (DNA:RNA)
RNA: GGGAGACCGGAAUUCAGAUUGUCCAUGACGAUUAAAUCCCGUCGUAGCCACCA
DNA 1: CAATCTGAATTCCGGTCTCCC
DNA 2: TGGTGGCTACGACGGGATT
B2: UACCUCG (DNA:RNA)
RNA: GGGAGACCGGAAUUCAGAUUGUCCUACCUCGUUAAAUCCCGUCGUAGCCACCA
DNA 1: CAATCTGAATTCCGGTCTCCC
DNA 2: TGGTGGCTACGACGGGATT
B3: UUUCACA (DNA:RNA)
RNA: B2 RNA with A26U, C27U, U29A, G31A
DNA 1: CAATCTGAATTCCGGTCTCCC
DNA 2: TGGTGGCTACGACGGGATT
B4: AGUUGGC (DNA:RNA)
RNA: B1 RNA with U26G, G27U, A28U, C29G, A31C
DNA 1: CAATCTGAATTCCGGTCTCCC
DNA 2: TGGTGGCTACGACGGGATT
B5: AAGCUUU (DNA:RNA)
RNA: B2 RNA with U25A, C27G, C30U, G31U
DNA 1: CAATCTGAATTCCGGTCTCCC
DNA 2: TGGTGGCTACGACGGGATT
B6: GACCGCU (DNA:RNA)
RNA: B2 RNA with U25G, U29G, G31U
DNA 1: CAATCTGAATTCCGGTCTCCC
DNA 2: TGGTGGCTACGACGGGATT
B7: GCCGCGG (DNA:RNA)
RNA: B1 RNA with A25G, U26C, G27C, A28G, A31G
DNA 1: CAATCTGAATTCCGGTCTCCC
DNA 2: TGGTGGCTACGACGGGATT
B8: CCUACUC (DNA:RNA)
RNA: B1 RNA with A25C, U26C, G27U, G30U, A31C
DNA 1: CAATCTGAATTCCGGTCTCCC
DNA 2: TGGTGGCTACGACGGGATT
B9: GAACGUC (DNA:RNA)
RNA: B2 RNA with U25G, C27A, U29G, C30U, G31C
DNA 1: CAATCTGAATTCCGGTCTCCC
DNA 2: TGGTGGCTACGACGGGATT
B10: GCGAUUG (DNA:RNA)
RNA: B1 RNA with A25G, U26C, C29U, G30U, A31G
DNA 1: CAATCTGAATTCCGGTCTCCC
DNA 2: TGGTGGCTACGACGGGATT
B11: GCGCGAA (DNA:RNA)
RNA: B1 RNA with A25G, U26C, A28C, C29G, G30A
DNA 1: CAATCTGAATTCCGGTCTCCC
DNA 2: TGGTGGCTACGACGGGATT
B12: GCGAACG (DNA:RNA)
RNA: B1 RNA with A25G, U26C, C29A, G30C, A31G
DNA 1: CAATCTGAATTCCGGTCTCCC
DNA 2: TGGTGGCTACGACGGGATT
B13: GAUUGUG (DNA:RNA)
RNA: B2 RNA with U25G, C27U, C28U, U29G, C30U
DNA 1: CAATCTGAATTCCGGTCTCCC
DNA 2: TGGTGGCTACGACGGGATT
B14: GCGACCG (DNA:RNA)
RNA: B1 RNA with A25G, U26C, G30C, A31G
DNA 1: CAATCTGAATTCCGGTCTCCC
DNA 2: TGGTGGCTACGACGGGATT
B15: GCGAAUG (DNA:RNA)
RNA: B1 RNA with A25G, U26C, C29A, G30U, A31G
DNA 1: CAATCTGAATTCCGGTCTCCC
DNA 2: TGGTGGCTACGACGGGATT
B16: CGAUGUG (DNA:RNA)
RNA: B2 RNA with U25C, A26G, C27A, C28U, U29G, C30U
DNA 1: CAATCTGAATTCCGGTCTCCC
DNA 2: TGGTGGCTACGACGGGATT
B17: GCGAACC (DNA:RNA)
RNA: B1 RNA with A25G, U26C, C29A, G30C, A31C
DNA 1: CAATCTGAATTCCGGTCTCCC
DNA 2: TGGTGGCTACGACGGGATT
B18: GCGAAUU (DNA:RNA)
RNA: B1 RNA with A25G, U26C, C29A, G30U, A31U
DNA 1: CAATCTGAATTCCGGTCTCCC
DNA 2: TGGTGGCTACGACGGGATT
B19: GAAUGUG (DNA:RNA)
RNA: B2 RNA with U25G, C27A, C28U, U29G, C30U
DNA 1: CAATCTGAATTCCGGTCTCCC
DNA 2: TGGTGGCTACGACGGGATT

Target: T1, RBFOX1 RRM RbFoxmut (Fox-RRM*)
Experiment: EMSA; HiTS-Eq, 1 nM pool, 10 min; buffer printed only for the single-RNA assays: 10 mM Tris pH 7.5, 150 mM NaCl, 3.4 mM EDTA, 0.001% NP-40, 30 C
Details: tags: His6 N-terminal (pET28a); label: 5' 32P
In short: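 Purified RbFox RRM, wild type or mutant, was incubated for 10 min in 50 µL with 1 nM of a 5′-radiolabelled RNA pool carrying 7 randomized nucleotides, whose flanks were annealed to DNA oligonucleotides, over a series of increasing protein concentrations. Unbound RNA was resolved on 8% native PAGE, cut out, reverse-transcribed, barcoded by PCR and sequenced on an Illumina HiSeq 2500. Relative association constants were derived from changes in read counts for each RNA species versus the control reaction and normalised to the cognate motif.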

Binder	binding signal
B1	0.0609 KA relative to UGCAUGU
B2	0.107 KA relative to UGCAUGU
B3	0.0896 KA relative to UGCAUGU
B4	0.107 KA relative to UGCAUGU
B5	0.0764 KA relative to UGCAUGU
B6	0.0966 KA relative to UGCAUGU
B7	0.0996 KA relative to UGCAUGU
B8	0.0423 KA relative to UGCAUGU
B9	0.102 KA relative to UGCAUGU
B10	0.206 KA relative to UGCAUGU
B11	0.104 KA relative to UGCAUGU
B12	0.354 KA relative to UGCAUGU
B13	0.249 KA relative to UGCAUGU
B14	0.111 KA relative to UGCAUGU
B15	1.44 KA relative to UGCAUGU
B16	0.151 KA relative to UGCAUGU
B17	0.0798 KA relative to UGCAUGU
B18	0.113 KA relative to UGCAUGU
B19	1.27 KA relative to UGCAUGU
